Measured values reported in ChEMBL document CHEMBL3988442, “University of Dundee, Small-Polar-MMV Screening Library” (2021).
Out of some 85,000 compounds screened, about 440 (0.52%) showed an effect of 50% or more. The sample holds strong results, similar compounds and a random draw of the others, so the mix is not that of the screen.

Assay: In vitro enzyme assay to detect hydrolysis of chlorophenol red-beta-D-[…] directly proportional to the number of Toxoplasma stably expressing beta-galactosidase
Type: functional, organism-based, Toxoplasma gondii
Set-up: scale not given: in the data most compounds retested in dose-response had high values

Row | Structure (SMILES) | Percent Effect (50 µM) [%] | Percent Effect (10 µM) [%]
1 | CN(Cc1ccccc1)C1(C(=O)NC(C)(C)CO)Cc2ccccc2C1 |  | -3.718
2 | CC(=O)NCCNC(=O)c1cc(Cl)c(Cl)n1C | -20.76 | 
3 | O=C([C@@H]1CCO[C@@H]2CCN(CC3CC3)C[C@H]21)N1CCCCO1 |  | 96.45
4 | O=C(NC1CCNC1)C1CCC1 (configuration not stated) | 7.426 | 
5 | CCCC(=O)N(C)C1CCN(C)CC1 | 4.372 | 
6 | Cn1cc(N)c(C(F)(F)F)n1 | -8.221 | 
7 | CCOCC(O)CN(C)Cc1cccc(C(N)=O)c1 (configuration not stated) | -13.39 | 
8 | Cc1ccccc1-n1cnnc1SCCOCC1CCCO1 (configuration not stated) |  | -4.234
9 | CC1CCN(c2ncc3c(n2)CN(c2ccc(F)cc2)C3=O)CC1 |  | 19.77
10 | Cn1cc(CN2CC(C(=O)Nc3ccccc3)C3(CCOCC3)C2)cn1.O=C(O)C(F)(F)F (configuration not stated) |  | -1.627
11 | CCOC(CNC(=O)c1ccnn1C)c1ccccc1 (configuration not stated) | -0.4622 | 
12 | Cc1ccccc1C1(O)CCN(Cc2ncc[nH]2)C1 (configuration not stated) | -4.711 | 
13 | CNCC(=O)Nc1cc(Cl)ccc1OC | -3.261 | 
14 | CNc1ncc2c(n1)CN(CCc1ccccc1)C2=O |  | -25.26
15 | CC1c2ccsc2CCN1CCC(=O)NC(N)=O (configuration not stated) | -3.706 | 
16 | CC(OCCCNC(=O)c1cccnc1O)c1ccccc1 (configuration not stated) |  | 39.02
17 | O=C(CCCNC(=O)C1CCCO1)Nc1ccc(Cl)cc1 (configuration not stated) |  | 23.23
18 | Cc1cc(C)cc(NC(=O)CN2CCC(O)CC2)c1 | 5.146 | 
19 | CN(C)S(=O)(=O)c1ccc(-c2nc(C#N)c(NC(C)(C)C)o2)o1.Cl |  | 91.6
20 | Cc1cc(C)n(CCC(=O)NC2C=CS(=O)(=O)C2)n1 (configuration not stated) | -3.643 | 
21 | CN(C)c1ncccc1N | 1.469 | 
22 | CNS(=O)(=O)c1c[nH]cn1 | -8.669 | 
23 | CC(=O)NCCCS(=O)(=O)c1ccc(C)cn1 | -5.9 | 

Row | Structure (SMILES) | Percent Effect (50 µM) [%] | Percent Effect (10 µM) [%]
24 | COc1cc(Br)c(CN)cc1OC | 44.43 | 
25 | CCS(=O)(=O)N1CCC2(CC1)CN(c1cccnc1)C(=O)CO2.O=C(O)C(F)(F)F |  | -35.87
26 | O=C(O)C(F)(F)F.O=C([C@@H]1CCO[C@@H]2CCN(CC3CCOCC3)C[C@H]21)N1CCCO1 |  | -19.56
27 | O=S1(=O)CCC(NC2CCNCC2)C1 (configuration not stated) | 0.6188 | 
28 | CC(C)CCC(=O)N1CCC(C)(CO)C1 (configuration not stated) | 58.28 | 
29 | CSc1ccccc1NCC(=O)NC1CC1 | 51.75 | 
30 | CNC(=O)[C@@H]1CSCN1c1ccc(C(F)(F)F)cn1 | 98.68 | 
31 | CCCc1nc(Nc2cccc(C(N)=O)c2)c2c(n1)c(C)nn2CC |  | 20.54
32 | CCC(C)C(=O)Nc1nccs1 (configuration not stated) | -54.41 | 
33 | CNC(=O)NC(=O)CSc1ccccc1F | -1.003 | 
34 | COCCNS(=O)(=O)c1ccc(CN)cc1 | -7.365 | 
35 | CC(C1CCN(Cc2c[nH]cn2)CC1)N1CCCC1 (configuration not stated) | 21.18 | 
36 | CCc1nc2ccccc2c(=O)n1CC1(O)CCN(C(=O)C2CC2)CC1.Cl |  | 0.3648
37 | CCN1C[C@H]2CCN(C(=O)NC3CCCC3)CC[C@H]2S1(=O)=O |  | -4.304
38 | CNCC(=O)Nc1ccc(C)cc1C(=O)N(C)C | -7.454 | 
39 | COCCNc1nnc(SCc2ccc(Br)cn2)s1 | 98.42 | 
40 | CCN1C[C@H](NC(=O)c2ccc(Cl)s2)[C@@H](OC)C1 | 2.981 | 
41 | CCS(=O)(=O)Nc1ccccc1F | 6.561 | 
42 | CN(C)CCCNCC1CCOC(C)(C)C1 (configuration not stated) |  | 15.27
43 | O=C(c1cnccn1)N1CCC(CN2CCOCC2)CC1 |  | 17.94
44 | COc1c(CNC2CCOc3c(Cl)cccc32)c(C(C)C)nn1C (configuration not stated) |  | 50.26
45 | Cc1nn(C)c(C)c1CNC(=O)c1cc(NC(=O)C2CC2)n(C)n1 |  | 56.77
46 | CCc1nnc(Nc2cc(C)nc(C3CCN(c4ccncn4)C3)n2)s1 (configuration not stated) |  | 84.37

Row | Structure (SMILES) | Percent Effect (50 µM) [%] | Percent Effect (10 µM) [%]
47 | CCC=C(C)C(=O)NCC(C)N1CCN(CC)CC1 (configuration not stated) | 11.7 | 
48 | Cn1nccc1C(=O)Nc1cnn(CC(F)(F)F)c1 | -29.38 | 
49 | Cc1cc(NC(=O)COC(=O)c2cccc(F)c2)[nH]n1 | 3.257 | 
50 | CC(O)CNC(=O)NCc1cccnc1OC1CCCC1 (configuration not stated) |  | -1.891
51 | CC(C)(CC1CCCNC1)C(N)=O (configuration not stated) | 7.36 | 
52 | CCOc1cccc(NC(=O)NCCN(C)C)n1 | -13.49 | 
53 | CCn1cc(-c2cc(C(F)(F)F)nc(NC3CCCC3)n2)c(C)n1 |  | 70.55
54 | CCCc1nc(NCCOC)c2c(n1)c(C)nn2CC |  | 57.71
55 | CCCN(CCOC)CC(=O)N(C)C | 8.072 | 
56 | CCc1nc(Nc2cccc(C(=O)NC)c2)c2c(n1)c(C)nn2CC |  | 63.37
57 | N[C@@H]1CCC[C@@H](Oc2ccc(F)cc2Oc2ccccc2)[C@@H]1O |  | 2e-14
58 | COCC1CCN(C(=O)CCC2CCNCC2)CC1 | -0.227 | 
59 | Cc1nn(C)c2nc(-c3ccccn3)nc(NCCCOC(C)C)c12 |  | -3.21
60 | O=C(NCC(F)(F)F)C1CCN(CC(F)F)CC1 | -5.562 | 
61 | CC1CCCN(Cc2nc(N)nc(N(C)C)n2)C1 (configuration not stated) | 28.57 | 
62 | O=C(CCCn1cccn1)N[C@H]1C[C@@H]2OCC[C@H]12 | 16.13 | 
63 | Cn1cc(C(=O)NCCc2noc(C3CC3)n2)cn1 | -7.141 | 
64 | Cc1cc(F)ccc1NC(=O)NCC1(O)CCNC1 (configuration not stated) | -14.34 | 
65 | COC(=O)C1CCN(C(=O)C2CCCO2)CC1 (configuration not stated) | -8.272 | 
66 | COCCn1cncc1CO | 5.728 | 
67 | CC(=O)N1CCCCCC1C1CCNCC1 (configuration not stated) | -20.88 | 
68 | NC(=O)C1(CNCc2cccc(F)c2)CCOCC1 | -0.9049 | 
69 | NC(=O)Cc1ccc(-c2ccc(C(N)=O)c(Cl)c2)cc1 | -4.393 | 

Row | Structure (SMILES) | Percent Effect (50 µM) [%] | Percent Effect (10 µM) [%]
70 | Cc1cc(Br)oc1C(=O)NCCOC(N)=O | -2.351 | 
71 | CNc1oc(-c2ccc(S(=O)(=O)N(C)C)o2)nc1C#N |  | 44.93
72 | CC(Cc1ccco1)NS(=O)(=O)N1CCCCC1 (configuration not stated) |  | 0.1189
73 | CC(C)NC(=O)CNCc1ccc(Br)o1 | 0.3067 | 
74 | N#Cc1cc(F)c(S(=O)(=O)NCCN)c(F)c1 | -7.913 | 
75 | CC(CO)N(C)C(=O)c1cccc2cc[nH]c12 (configuration not stated) | 3.789 | 
76 | CC1CCN(CCNC(=O)Nc2ncnn2C)CC1 | 93.89 | 
77 | Cc1cccc(-n2nnnc2C(C)(C)N2CCCC2)c1 | -9.882 | 
78 | OCCNCCNCc1ccc(-c2cccc(Cl)c2)o1 | 71.47 | 
79 | Nc1cc(-c2cccnc2)on1 | -0.8399 | 
80 | CCN(CC)CCOC1CCNCC1 | -2.471 | 
81 | CCCc1cc(C(=O)N2CCOC(C(F)(F)F)C2)no1 (configuration not stated) | -10.86 | 
82 | Cc1nccc(C(=O)NCC(C)(C)CN(C)C)n1 | 2.804 | 
83 | NCC1CCCN(c2ncccn2)C1 (configuration not stated) | 3.495 | 
84 | Cc1nn(C)c(C)c1CN(C)C(=O)c1cc(C(F)(F)F)n(C)n1 |  | 12.73
85 | CC1c2ncc(COc3cccnc3)n2CCN1C(=O)C1=CCCC1.O=C(O)C(F)(F)F (configuration not stated) |  | 10.52
86 | OC(c1ccccc1)C1CCNCC1 (configuration not stated) | -7.409 | 
87 | CCc1ncc(C(=O)N2CCOCC2CC(=O)c2ccccc2)s1 (configuration not stated) |  | 3.663
88 | CC(CC(=O)NCCCS(N)(=O)=O)c1cccc(F)c1 (configuration not stated) | 3.903 | 
89 | CCN1CCc2nc(NC(=O)c3cc(Br)c[nH]3)sc2C1 | -7.995 | 
90 | CCC(NC(=O)CCC(=O)OC)c1ccccc1 (configuration not stated) | -2.759 | 
91 | CCN1CCCC1CNC(=O)c1cccc(OC)c1 (configuration not stated) | 4.98 | 
92 | OC1CCN(Cc2c(-c3ccco3)[nH]c3ncccc23)CC1 |  | -9.681

Row | Structure (SMILES) | Percent Effect (50 µM) [%] | Percent Effect (10 µM) [%]
93 | O=C(Cn1cc(Br)cn1)N1N=CCC1(O)C(F)(F)F (configuration not stated) | -25.92 | 
94 | NCCC1CCN(C(=O)Nc2cc(F)cc(F)c2)CC1 | -1.616 | 
95 | COc1cc2cc(C(=O)NCCC(=O)O)n(C)c2c(OC)c1OC |  | 74.68
96 | CNc1cccnc1N(C)C | 57.74 | 
97 | CN(C)CC(C)(C)CN1CCC(c2ccnc(-c3cccc(O)c3)c2)C1 (configuration not stated) |  | 7.739
98 | CCCc1nc(NCCCn2ccnc2)c2c(n1)c(C)nn2CC |  | 67.95
99 | COC[C@@H]1CCC[C@]12CN(Cc1ccco1)CCO2.O=C(O)C(F)(F)F |  | -8.533
100 | Cc1cccc(OCC(=O)NCC2CCNCC2)c1 | -0.8091 | 
101 | CC(C)(C(=O)N1CC[C@@H](O)C1)c1ccccc1 | -3.951 | 
102 | CC(C)(C)CC1CCCN1S(N)(=O)=O (configuration not stated) | -15.84 | 
103 | NCc1ccc(CN2CCCC2=O)cc1 | -14.5 | 
104 | CCn1nc(C)c2nc(C(C)C)nc(NCCCn3cccn3)c21 |  | 57.58
105 | CC(=O)Nc1nc(C(=O)Nc2nccs2)cs1 | 1.313 | 
106 | CC(Nc1cccc2c1OCCO2)C(=O)Nc1ccc(S(N)(=O)=O)cc1 (configuration not stated) |  | 5.712
107 | CCc1cc(=O)[nH]c(-c2ccc(NCCc3ccc(O)cc3)nc2)n1 |  | 56.82
108 | CC(=O)c1c(C)nn(CC(=O)Nc2ccc(F)cc2)c1C |  | 19.31
109 | CC(=O)Nc1ncc(S(=O)(=O)Nc2ccccc2F)s1 |  | 61.48
110 | Cc1cc(C(=O)NCCc2noc(C3CC3)n2)nn1C | 97.7 | 
111 | O=C(c1cnsn1)N1CCN(C2CC2)C(=O)C1 | 91.53 | 
112 | CCn1cc(CN(C)S(=O)(=O)c2ccc(C)c(C)c2)cn1 |  | 6.128
